Source: paper PMC7819943, “Rice protein-binding microarrays: a tool to detect cis-acting elements near promoter regions in rice”
The full ranking holds about 35,000 sequences; the median of “fluorescence intensity (a.u.)” is about 10,000, and the highest 2% start at about 52,000. For the sample, the highest values were picked, then their nearest neighbours and some sequences at random.

What follows are sequences tested against T1, OsWOX13 (Oryza sativa, UniProt Q5QMM3 1-267) (assay: protein-binding microarray (RPBM); PBS, 2% BSA, 51.3 ng/ul salmon testes DNA, 50 uM zinc acetate, 200 nM TF, 25 C, 1 h; high values mean tight binding). Conditions: protein: recombinant; tags: N-terminal polyhistidine and DsRed monomer fusion (pET32a); label: CyDye5-dUTP incorporated in the synthesized complementary strand; 3' TTTTT single-stranded linker to array surface; dsDNA, one strand shown.
T1 sequence: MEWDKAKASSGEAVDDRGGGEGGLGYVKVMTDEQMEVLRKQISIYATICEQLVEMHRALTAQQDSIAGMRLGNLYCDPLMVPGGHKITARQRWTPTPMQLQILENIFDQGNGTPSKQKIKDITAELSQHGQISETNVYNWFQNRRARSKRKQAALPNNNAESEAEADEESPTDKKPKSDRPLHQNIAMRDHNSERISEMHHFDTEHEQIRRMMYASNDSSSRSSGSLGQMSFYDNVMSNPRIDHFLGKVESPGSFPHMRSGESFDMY
Procedure, shortened: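 The binding signal is fluorescence intensity per array feature (arbitrary units). Readings came from an Axon 4000B scanner after a washed, 2% BSA-blocked, double-stranded custom Agilent array had been incubated for 1 h at 25 °C with 200 nM protein and 50 µM zinc acetate. The protein was a Ni–NTA-purified transcription factor fused N-terminally to polyhistidine and DsRed, expressed in E. coli BL21-CodonPlus.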
“AATTAATAATTGCAATAGTTAGGTTATGAAGACTTCAGAGCGGAGTCACCTAGTGCAG” was tested, and the binding signal was 15300 fluorescence intensity (a.u.). “GGTCGCCGGATCGCGGGAGGGAGGGAGGGAGGGAGGGAGGCGGAGTCACCTAGTGCAG” was tested, and the binding signal was 7230 fluorescence intensity (a.u.). “TGATGTTTCATCACTAATTTGTATTTGATAACCTGCATATCGGAGTCACCTAGTGCAG” was tested, and the binding signal was 5260 fluorescence intensity (a.u.). “CTGACAGGTATTATTGCTTGATATATTTTACTCACTTTACCGGAGTCACCTAGTGCAG” was tested, and the binding signal was 14800 fluorescence intensity (a.u.). In the case of “CGCCGTAACAATCAGAACCAATCATGCTCTATGTGTAGTTCGGAGTCACCTAGTGCAG”, the binding signal is reported as 30300 fluorescence intensity (a.u.). For “TGACTTGATTAATTGCTTCTATGTTTGGCACCCAATTAATCGGAGTCACCTAGTGCAG”, the binding signal was 44900 fluorescence intensity (a.u.). With “CACATTGACCAAAATTTAATGTTTGTTTCCTACTAGTGTGCGGAGTCACCTAGTGCAG” the binding signal was 4440 fluorescence intensity (a.u.). With “ACGGTAATTAACGTTGATTACCATAATTAGCGGCGCATTGCGGAGTCACCTAGTGCAG” the binding signal was 65200 fluorescence intensity (a.u.). In the case of “TCGAACAGGCCCTTAATTATCTGAGCTATCCTGCATGCTTCGGAGTCACCTAGTGCAG”, the binding signal is reported as 8320 fluorescence intensity (a.u.). “CGCCCACTGAATTAATCAATCAGTAAAGCTGCCACCGTGCCGGAGTCACCTAGTGCAG” was tested, and the binding signal was 39100 fluorescence intensity (a.u.). “AATATGATTGCTTTGTGGGTGTATGGTTCATTTTCAATGGCGGAGTCACCTAGTGCAG” was tested, and the binding signal was 47700 fluorescence intensity (a.u.). For “TGGATGATTGGTGAGATAGGTGTTCCTTATAATTATAGGGCGGAGTCACCTAGTGCAG”, the binding signal was 54800 fluorescence intensity (a.u.). With “TCTATAAATTGAACATGTTTCAAACCAGGCTTGCAAGTTGCGGAGTCACCTAGTGCAG” the binding signal was 15500 fluorescence intensity (a.u.). For “AATTGATTGGACTCCACCAACATTAAAATAGTTGTTGATGCGGAGTCACCTAGTGCAG”, the binding signal was 56400 fluorescence intensity (a.u.). With “AAACCATTAGCGCATAATTTATTGAGTTTTAATTATTTCACGGAGTCACCTAGTGCAG” the binding signal was 6070 fluorescence intensity (a.u.). In the case of “AGATTAGATTTAGATTAGTCCTATGTGTCTCTTGCCGGGTCGGAGTCACCTAGTGCAG”, the binding signal is reported as 19100 fluorescence intensity (a.u.). For “TAAGCCTAATTAGTCTATGATTAGCCATAAGTGCTACAGTCGGAGTCACCTAGTGCAG”, the binding signal was 37800 fluorescence intensity (a.u.). With “ATAAATGATTGGAGGATTTGTTGTGACTTTTCCACAATGTCGGAGTCACCTAGTGCAG” the binding signal was 58200 fluorescence intensity (a.u.). In the case of “TGTAATTTGTTCTTGTTATCATCAATCCCATATAAACTGGCGGAGTCACCTAGTGCAG”, the binding signal is reported as 22300 fluorescence intensity (a.u.). “TCTAAATGATTGTTATTTTCTTTCCTATTGTAAAGTTCAACGGAGTCACCTAGTGCAG” was tested, and the binding signal was 18900 fluorescence intensity (a.u.). With “TCCGTGATTAGCCATAAGTGCTACAGTAACCCACATGTGCCGGAGTCACCTAGTGCAG” the binding signal was 35800 fluorescence intensity (a.u.). “GGGACAATCAGGGATTGTATGGTTTGAAGCTGATTTTGGCCGGAGTCACCTAGTGCAG” was tested, and the binding signal was 3320 fluorescence intensity (a.u.). “GACGCCGTCAGCAATGATTGCCTTGCTAGCAGCTGCTTGACGGAGTCACCTAGTGCAG” was tested, and the binding signal was 4390 fluorescence intensity (a.u.). For “TTGACTATTAAATTGGCTATAGATAAATTGGAGCTAGTAGCGGAGTCACCTAGTGCAG”, the binding signal was 23600 fluorescence intensity (a.u.). For “CACTTAATTTGTTAATTAAATATATTTTCCAAACAAATTTCGGAGTCACCTAGTGCAG”, the binding signal was 39100 fluorescence intensity (a.u.). With “ATGATTTGCATGATTGCTTGCTTGCTTGCTGCTATGGCCACGGAGTCACCTAGTGCAG” the binding signal was 62700 fluorescence intensity (a.u.). For “TAGGATTATGTTGGTGATGATGATGACTAGTGTGCCTGAACGGAGTCACCTAGTGCAG”, the binding signal was 4220 fluorescence intensity (a.u.). In the case of “CCCTCCATCCCCTCAGTCCACTCAATCACCACACCAGCCACGGAGTCACCTAGTGCAG”, the binding signal is reported as 3850 fluorescence intensity (a.u.). In the case of “TCCCCTTGATTGATTGATCACCATTATTATAACATCCTCTCGGAGTCACCTAGTGCAG”, the binding signal is reported as 64400 fluorescence intensity (a.u.). With “GTGCAATTTAACTCCATAAATTACTTTCAGAAATGTGCAGCGGAGTCACCTAGTGCAG” the binding signal was 11300 fluorescence intensity (a.u.). With “TTCACAAATTTTGATGCGATGATTAGCTAAGGCATGTTCGCGGAGTCACCTAGTGCAG” the binding signal was 23500 fluorescence intensity (a.u.). “AGTACAAATGACGGATTAATTAGGCTTAATAAATTCGTCTCGGAGTCACCTAGTGCAG” was tested, and the binding signal was 19200 fluorescence intensity (a.u.). For “TGGGAGATTGTATTAAACAGAGGAGAACGATGGCGAAAGGCGGAGTCACCTAGTGCAG”, the binding signal was 6630 fluorescence intensity (a.u.). “AAGTCTAATTAATTCATAATTAGCACATGTTTACTGTAGCCGGAGTCACCTAGTGCAG” was tested, and the binding signal was 53800 fluorescence intensity (a.u.). In the case of “ATAATTGATTCAACCTCGTTCTTAATTTGATACATCCTTCCGGAGTCACCTAGTGCAG”, the binding signal is reported as 32300 fluorescence intensity (a.u.). “GCTCCGGCGAGGCGAGGTCGGAGATCCCACCGCCGTGTCGCGGAGTCACCTAGTGCAG” was tested, and the binding signal was 65500 fluorescence intensity (a.u.). In the case of “AATAAAATAAATGATCAAATGAATTATGAAAACTCGTGACCGGAGTCACCTAGTGCAG”, the binding signal is reported as 5260 fluorescence intensity (a.u.). In the case of “TGTTAATTTGAAATTTGGAAGATGTAATTAACTGTTGCCACGGAGTCACCTAGTGCAG”, the binding signal is reported as 46900 fluorescence intensity (a.u.). With “CCACTTTTAGATTTGACAATTAACTATTTGTCACTTTTAGCGGAGTCACCTAGTGCAG” the binding signal was 23600 fluorescence intensity (a.u.). “CAGTTATGTGATTGGACTATAAATACGATATATGTTGTGTCGGAGTCACCTAGTGCAG” was tested, and the binding signal was 28700 fluorescence intensity (a.u.). “AATCAAATTGCCACTTAAATCTATTGCCTCAAGTGAACAGCGGAGTCACCTAGTGCAG” was tested, and the binding signal was 16100 fluorescence intensity (a.u.). For “GAAGATTGAGCTCTGCAGCAACAACCCAAACACACAAAGCCGGAGTCACCTAGTGCAG”, the binding signal was 3290 fluorescence intensity (a.u.).
